“And” between values parts separate entries of the source, which are not always exact repeats. Identical values can stand only once. The campaign covered roughly 5,500 compounds. About 2,000 (36%) were called active. Another 18% or so got no clear call; they are omitted. No stated cut-off is given here; in the data, active means normalized growth mostly below about 0.91 (no sharp cut-off); inconclusive means no clear call, values can overlap the other calls; inactive means mostly above about 0.92. The list shows a part of the results.
Experiment: chemical genetic growth profiling, strain panel (AID 1159580);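 further: tested at 20 µM; growth read once vehicle control cultures reached saturation at 30 °C; 1 = growth at the plate median or of vehicle wells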
Settings: S. cerevisiae deletion strains, growth OD
[1] = locus YMR307W, strain GAS1, stronger effect = lower value

Measured: normalized growth

C[C@]12CCC3C(CC[C@H]4CC(=O)CC[C@]34C)C1CCC2=O (some centres undefined)
active: locus YAL021C, strain ccr4, stronger effect = lower value 0.737 | locus YBR009C, strain hhf1, stronger effect = lower value 0.79 | locus YBR021W, strain FUR4, stronger effect = lower value 0.781 | locus YCL011C, strain gbp2, stronger effect = lower value 0.86 | locus YDL035C, strain GPR1, stronger effect = lower value 0.787 | locus YDL192W, strain arf1, stronger effect = lower value 0.866 | locus YDR137W, strain rgp1, stronger effect = lower value 0.549 | locus YDR159W, strain sac3, stronger effect = lower value 0.799 | locus YDR162C, strain NBP2, stronger effect = lower value 0.408 | locus YDR195W, strain ref2 1.28 [resistant] | locus YDR318W, strain mcm21, stronger effect = lower value 0.895 | locus YDR388W, stronger effect = lower value 0.86 | locus YDR392W, strain spt3, stronger effect = lower value 0.495 | locus YDR502C, strain sam2, stronger effect = lower value 0.835 | locus YEL003W, strain gim4, stronger effect = lower value 0.774 | locus YER155C, strain BEM2 (second series), stronger effect = lower value 0.753 | locus YGL173C, strain kem1, stronger effect = lower value 0.821 | locus YGL240W, strain doc1, stronger effect = lower value 0.768 | locus YGR135W, strain pre9, stronger effect = lower value 0.856 | locus YGR252W, strain gcn5, stronger effect = lower value 0.692 | locus YHR142W, strain chs7, stronger effect = lower value 0.803 | locus YIL066C, strain RNR3, stronger effect = lower value 0.795 | locus YJL095W, strain BCK1 (second series), stronger effect = lower value 0.632 | locus YJL129C, strain trk1, stronger effect = lower value 0.851 | locus YJL164C, strain tpk1, stronger effect = lower value 0.847 | locus YJL166W, strain qcr8, stronger effect = lower value 0.815 | locus YJL187C, strain SWE1, stronger effect = lower value 0.923 | locus YKR001C, strain vps1, stronger effect = lower value 0.86 | locus YLL026W, stronger effect = lower value 0.928 | locus YLR027C, strain aat2, stronger effect = lower value 0.875 | locus YLR039C, strain RIC1, stronger effect = lower value 0.504 | locus YLR221C, strain rsa3, stronger effect = lower value 0.796 | locus YLR262C, strain YPT6 (second series), stronger effect = lower value 0.471 | locus YLR262C, strain YPT6, stronger effect = lower value 0.487 | locus YLR320W, strain mms22, stronger effect = lower value 0.595 | locus YLR342W, strain FKS1 (second series), stronger effect = lower value 0.718 | locus YLR418C, strain cdc73, stronger effect = lower value 0.701 | locus YML032C, strain rad52, stronger effect = lower value 0.82 | locus YML120C, strain ndi1, stronger effect = lower value 0.853 | locus YMR058W, strain fet3, stronger effect = lower value 0.872 | locus YMR205C, strain PFK2, stronger effect = lower value 0.726 | locus YMR223W, strain ubp8, stronger effect = lower value 0.864 | locus YNL071W, strain lat1, stronger effect = lower value 0.563 | locus YNL250W, strain rad50, stronger effect = lower value 0.894 | locus YNL271C, strain bni1, stronger effect = lower value 0.893 | locus YNL298W, strain CLA4, stronger effect = lower value 0.821 | locus YNL307C, strain MCK1, stronger effect = lower value 0.723 | locus YNR052C, strain pop2, stronger effect = lower value 0.648 | locus YOL006C, strain TOP1, stronger effect = lower value 0.529 | locus YOR001W, strain rrp6, stronger effect = lower value 0.833 | locus YOR106W, strain vam3, stronger effect = lower value 0.766 | locus YOR184W, strain ser1, stronger effect = lower value 0.658 | locus YOR270C, strain vph1, stronger effect = lower value 0.634 | locus YPL051W, strain arl3, stronger effect = lower value 0.865 | locus YPL078C, strain atp4, stronger effect = lower value 0.886 | locus YPR163C, strain tif3, stronger effect = lower value 0.884
inactive: locus YAL026C, strain drs2, stronger effect = lower value 0.949 | locus YAL030W, strain snc1, stronger effect = lower value 0.938 | locus YBL061C, strain skt5, stronger effect = lower value 0.987 | locus YBR023C, strain chs3, stronger effect = lower value 0.942 | locus YBR171W, strain sec66, stronger effect = lower value 1 | locus YBR229C, strain ROT2, stronger effect = lower value 0.964 | locus YBR231C, strain swc5, stronger effect = lower value 0.999 | locus YBR279W, strain paf1, stronger effect = lower value 0.983 | locus YCL016C, strain dcc1, stronger effect = lower value 0.94 | locus YCL029C, strain bik1, stronger effect = lower value 0.948 | locus YCL069W, strain vba3, stronger effect = lower value 0.979 | locus YCR088W, strain abp1, stronger effect = lower value 1.03 | locus YDL005C, strain med2, stronger effect = lower value 1.03 | locus YDL040C, strain nat1, stronger effect = lower value 1.03 | locus YDL074C, strain BRE1, stronger effect = lower value 0.795 | locus YDL101C, strain DUN1, stronger effect = lower value 0.978 | locus YDL185W, strain tfp1, stronger effect = lower value 0.932 | locus YDR001C, strain nth1, stronger effect = lower value 1.03 | locus YDR069C, strain doa4, stronger effect = lower value 0.942 | locus YDR101C, strain arx1, stronger effect = lower value 0.947 | locus YDR150W, strain NUM1, stronger effect = lower value 1.01 | locus YDR297W, strain sur2, stronger effect = lower value 0.939 | locus YDR334W, strain swr1, stronger effect = lower value 1.05 | locus YDR335W, strain msn5, stronger effect = lower value 0.932 | locus YEL037C, strain rad23, stronger effect = lower value 1.01 | locus YEL061C, strain CIN8 (second series), stronger effect = lower value 1.01 | locus YEL061C, strain CIN8, stronger effect = lower value 0.994 | locus YER015W, strain faa2, stronger effect = lower value 0.985 | locus YER016W, strain bim1, stronger effect = lower value 0.998 | locus YER110C, stronger effect = lower value 0.958 | locus YER111C, strain swi4, stronger effect = lower value 0.998 | locus YER155C, strain BEM2, stronger effect = lower value 1.04 | locus YER167W, strain BCK2, stronger effect = lower value 0.966 | locus YFR010W, strain ubp6, stronger effect = lower value 0.973 | locus YGL078C, strain dbp3, stronger effect = lower value 0.943 | locus YGL086W, strain mad1, stronger effect = lower value 0.971 | locus YGL167C, strain pmr1, stronger effect = lower value 1.02 | locus YGL227W, strain vid30, stronger effect = lower value 1.08 | locus YGL248W, strain PDE1, stronger effect = lower value 0.912 | locus YGL253W, strain hxk2, stronger effect = lower value 0.92 | locus YHR013C, strain ard1, stronger effect = lower value 0.978 | locus YHR027C, strain rpn1, stronger effect = lower value 0.985 | locus YHR030C, strain SLT2, stronger effect = lower value 0.974 and 0.898 | locus YHR079C, strain IRE1 (second series), stronger effect = lower value 0.991 | locus YHR079C, strain IRE1, stronger effect = lower value 0.901 | locus YHR094C, strain hxt1, stronger effect = lower value 0.997 | locus YHR129C, strain ARP1, stronger effect = lower value 0.96 | locus YHR200W, strain rpn10, stronger effect = lower value 0.928 | locus YIL073C, strain SPO22, stronger effect = lower value 0.782 | locus YIL125W, strain kgd1, stronger effect = lower value 0.989 | locus YIR030C, strain dcg1, stronger effect = lower value 0.976 | locus YJL092W, strain hpr5, stronger effect = lower value 0.978 | locus YJL115W, strain asf1, stronger effect = lower value 1.01 | locus YJL134W, strain LCB3, stronger effect = lower value 1.01 | locus YJL154C, strain vps35, stronger effect = lower value 1.03 | locus YJL168C, strain set2, stronger effect = lower value 1 | locus YJL187C, strain SWE1 (second series), stronger effect = lower value 0.92 | locus YJR043C, strain POL32, stronger effect = lower value 0.883 | locus YJR066W, strain TOR1, stronger effect = lower value 0.881 | locus YKL009W, strain mrt4, stronger effect = lower value 0.906 | locus YKL068W, stronger effect = lower value 0.989 | locus YKL085W, strain MDH1 (second series), stronger effect = lower value 0.97 | locus YKL085W, strain MDH1, stronger effect = lower value 0.97 | locus YKL160W, strain elf1, stronger effect = lower value 0.95 | locus YKL190W, strain CNB1, stronger effect = lower value 0.98 | locus YKR026C, strain gcn3, stronger effect = lower value 1.02 | locus YKR091W, strain srl3, stronger effect = lower value 1.03 | locus YLL001W, strain dnm1, stronger effect = lower value 0.942 | locus YLL041C, strain sdh2, stronger effect = lower value 1.01 | locus YLR058C, strain SHM2, stronger effect = lower value 0.958 | locus YLR102C, strain apc9, stronger effect = lower value 0.992 | locus YLR113W, strain HOG1, stronger effect = lower value 0.923 | locus YLR258W, strain gsy2, stronger effect = lower value 0.92 | locus YLR268W, strain sec22, stronger effect = lower value 0.927 | locus YLR330W, strain CHS5, stronger effect = lower value 0.95 | locus YLR342W, strain FKS1, stronger effect = lower value 0.912 | locus YLR357W, strain rsc2, stronger effect = lower value 1.08 | locus YLR370C, strain arc18, stronger effect = lower value 0.972 | locus YLR371W, strain rom2, stronger effect = lower value 0.956 | locus YLR384C, strain iki3, stronger effect = lower value 1.04 | locus YML016C, strain PPZ1, stronger effect = lower value 0.988 | locus YML124C, strain tub3, stronger effect = lower value 0.996 | locus YMR078C, strain ctf18, stronger effect = lower value 0.966 | locus YMR125W, strain sto1, stronger effect = lower value 1.02 | locus YMR129W, stronger effect = lower value 0.929 | locus YMR231W, strain pep5, stronger effect = lower value 0.99 | [1] 0.771 | locus YNL067W, strain RPL9B, stronger effect = lower value 0.985 | locus YNL183C, strain NPR1, stronger effect = lower value 0.876 | locus YNL209W, strain ssb2, stronger effect = lower value 0.991 | locus YNL233W, strain BNI4, stronger effect = lower value 0.902 | locus YNL248C, strain rpa49, stronger effect = lower value 0.908 | locus YNL322C, strain KRE1 (second series), stronger effect = lower value 0.977 | locus YNL322C, strain KRE1, stronger effect = lower value 0.99 | locus YNR049C, strain mso1, stronger effect = lower value 1.02 | locus YOL012C, strain htz1 1.71 | locus YOL147C, strain pex11, stronger effect = lower value 0.975 | locus YOR061W, strain CKA2, stronger effect = lower value 0.923 | locus YOR069W, strain VPS5, stronger effect = lower value 1 | locus YOR070C, strain gyp1, stronger effect = lower value 0.946 | locus YOR080W, strain dia2, stronger effect = lower value 1.02 | locus YOR083W, strain WHI5, stronger effect = lower value 0.904 | locus YOR136W, strain idh2, stronger effect = lower value 0.994 | locus YOR144C, strain elg1, stronger effect = lower value 0.954 | locus YOR231W, strain MKK1, stronger effect = lower value 0.901 | locus YOR265W, strain rbl2, stronger effect = lower value 0.997 | locus YOR290C, strain snf2, stronger effect = lower value 0.932 | locus YOR316C, strain cot1, stronger effect = lower value 0.981 | locus YPL106C, strain sse1, stronger effect = lower value 1.14 | locus YPL240C, strain hsp82, stronger effect = lower value 0.936 | locus YPL256C, strain CLN2, stronger effect = lower value 0.887 | locus YPR119W, strain clb2, stronger effect = lower value 1.01 | locus YPR141C, strain kar3, stronger effect = lower value 1 | locus YPR167C, strain met16, stronger effect = lower value 0.921 | strain wtn01, stronger effect = lower value 0.944
0.743 (active) and 0.898 (inactive): locus YJL095W, strain BCK1, stronger effect = lower value

CC(=O)[C@H]1CC[C@H]2[C@@H]3CC[C@H]4C[C@H](O)CC[C@]4(C)[C@H]3C(=O)C[C@]12C
inactive: locus YAL040C, strain CLN3, stronger effect = lower value 0.999 | locus YCL061C, strain MRC1 (second series), stronger effect = lower value 0.995 | locus YDR363W, strain ESC2, stronger effect = lower value 0.983 | locus YER002W, strain NOP16, stronger effect = lower value 0.993 | locus YGR078C, strain PAC10, stronger effect = lower value 0.994 | locus YMR263W, strain SAP30, stronger effect = lower value 1 | [1] 0.981 | locus YNL175C, strain NOP13, stronger effect = lower value 0.974 | locus YNL197C, strain WHI3, stronger effect = lower value 0.994 | locus YNL224C, strain SQS1, stronger effect = lower value 1.01 | locus YOR083W, strain WHI5 (second series), stronger effect = lower value 0.997 | locus YPL055C, strain LGE1, stronger effect = lower value 0.947
